Screening data (PubChem)
Pf growth 96h = P. falciparum growth inhibition at 96 hour, primary screen for plastid delayed-death inhibitors. P. falciparum luciferase reporter growth, 96 h. Potency, µM (series often up to 28.7 µM), without a hit: at the top dose activity change, negative = inhibition, hits mostly inhibitors. 320,000 tested, 6.9% active. AID 504834; further: potency means the concentration at half of the fitted maximal effect; on the % scale 0 is the no-effect control and ±100 the full control effect
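P. falciparum expressing integrated firefly luciferase, in erythrocytes at 2% hematocrit, 0.05% parasitemia, incubated with compounds 96 h at 37 C, 5% CO2. Growth inhibition read as loss of luminescence; two-generation exposure targets delayed-death apicoplast inhibitors.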
CHX counter = counter-screen for Shiga toxin inhibitors: cycloheximide protein synthesis inhibition; cell reporter, cycloheximide protein synthesis inhibition counterscreen; max response, %; 300,000 tested, 12% active; in the data active means max response mostly above about 13%, no sharp cut-off; inactive means mostly below about 14%; further: read at 38.3 µM for the half of the compounds with a filed dose; 0% is about no effect
Giardia FBPA inh = Giardia lamblia aldolase inhibition; Potency, µM (top dose mostly 59.6 µM), inactives show at the top dose activity, negative = inhibition, actives largely listed as inhibitors; AID 2451; purified Giardia FBPA; 290,000 tested, 0.71% active; A8B2U2; further: potency means the concentration at half of the fitted maximal effect; on the % scale 0 is the no-effect control and ±100 the full control effect; nearly all actives have a fitted effect of over 55% in size
Target sequence (A8B2U2 whole entry, looked up): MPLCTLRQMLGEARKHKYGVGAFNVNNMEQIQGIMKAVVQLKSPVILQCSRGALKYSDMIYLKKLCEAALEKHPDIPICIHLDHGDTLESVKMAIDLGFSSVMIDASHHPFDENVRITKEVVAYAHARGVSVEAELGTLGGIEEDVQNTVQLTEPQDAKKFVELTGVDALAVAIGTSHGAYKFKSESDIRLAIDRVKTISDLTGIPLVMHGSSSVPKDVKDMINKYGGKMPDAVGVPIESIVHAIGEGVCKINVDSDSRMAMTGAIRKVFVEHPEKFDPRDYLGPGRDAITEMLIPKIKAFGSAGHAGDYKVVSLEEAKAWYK
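Giardia FBPA (40 nM reagent) was preincubated 10 min at RT with compound (up to 57.5 uM final), then substrate plus GAPDH/TPI/NAD/arsenate coupling system with diaphorase/resazurin was added; resorufin fluorescence (525/598 nm) was read after 20 min.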
Pf growth 48h = P. falciparum growth inhibition at 48 hours (one generation). 310,000 tested, 5.9% active. Potency, µM (doses to about 28.7 µM), inactives show top-dose activity change, negative = inhibition, hits mostly inhibitors. P. falciparum luciferase growth in erythrocytes, 48 h. AID 504832; further: potency means the concentration at half of the fitted maximal effect; on the % scale 0 is the no-effect control and ±100 the full control effect
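Read-out is firefly luciferase luminescence from an integrated reporter in P. falciparum, so falling signal marks reduced parasite growth. Infected erythrocytes were at 2% hematocrit and 0.1% parasitemia (final) in Albumax-supplemented RPMI 1640.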
NS1 function inh = blocks influenza NS1 protein function. Potency, µM (highest dose often 46.1 µM), for inactives: top-dose activity, positive = more growth. 270,000 tested, 0.4% active; calls by dose curve; further: potency means the concentration at half of the fitted maximal effect; actives are rising curves; nearly all actives have a fitted effect of over 50% in size
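Compounds were scored for reversing the slow growth caused by influenza A NS1 in S. cerevisiae, measured by optical density at 600 nm. Assay medium contained 2% galactose at pH 6.0; NS1-free yeast of the same strain were the positive control.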
Shiga toxin inh = blocks Shiga toxin action in Vero cells; Vero cells, Shiga toxin protein synthesis inhibition reporter; 290,000 tested, 9.2% active; inhibition, % at 38.7 µM; AID 2315; in the data active means inhibition mostly above about 28%, no sharp cut-off; inactive means mostly below about 43%; further: 0% is about no effect
An asterisk follows results filed as active; i = inactive; u = inconclusive; x = no result shown; [ ] = remark or other dose. The list is not random: actives were taken first. Their share in the collection is about 21%. Unless noted, the call rests on the fitted dose curve; in most records, active means well fitted curve in the direction sought with a large enough effect; inconclusive means small, poorly fitted or top-dose-only effect, or another doubt; inactive means no such curve, though single readings can be large; an effect the other way counts as inactive or inconclusive.

SMILES	Pf growth 96h	CHX counter	Giardia FBPA inh	Pf growth 48h	NS1 function inh	Shiga toxin inh
O=C(/C=C/N1CCOCC1)c1cc2ccccc2o1	48.3%	26.9*	1.1%	91.0%	-48.9%	70.7*
Cc1ccccc1OCCN1C(=O)c2ccccc2C1=O	43.8%	46.9*	1.6%	44.5%	-8.4%	153.8*
C/C(=N/NC(=O)CNC(=O)CCc1ccccc1)c1ccc(Cl)c(Cl)c1	71.8%	1.0	3.0%	48.7%	-4.9%	23.1
CC(=O)N1CCOc2ccc(S(=O)(=O)N3CCC(C)CC3)cc21	53.5%	-3.0	6.5%	19.2%	7.4%	-1.4
CCCCOc1ncnc2c1[nH]c1ccccc12	0.0%	21.6*	9.8%	u	-98.5%	37.2*
CCN(CC)c1ccc(/C=C2\C(=N)N3N=C(CC(=O)N4CCOCC4)SC3=NC2=O)cc1	u	8.8	x	-18.9%	17.3%	14.5
C/C(=N\S(=O)(=O)c1ccc(C)cc1)N(C)C	-14.9%	-1.3	2.4%	u	-4.4%	-12.0
Cc1ccc(C(=O)Nc2ccc(Br)cc2)cc1S(=O)(=O)Nc1ccccn1	-4.0%	7.2	14.6%	-11.5%	5.4%	15.3
O=C(c1cccc(NC2=NC3CS(=O)(=O)CC3S2)c1)N1CCN(c2ncccn2)CC1 (configuration not stated)	u	1.3	u	1.7%	-10.7%	-3.6
Cc1nn2c(NCCCn3ccnc3)cc(C(C)C)nc2c1-c1ccccc1	8.28µM*	2.1	5.5%	2.08µM*	-3.1%	-6.5
CS(=O)(=O)Nc1cccc(-c2nc(Nc3ccncc3)c3ccccc3n2)c1	x	x	2.2%	x	x	x
COc1ccc(/C=N/NC(=O)CN(C)C(=O)OCc2ccccc2)cc1OC	u	-4.4	5.4%	0.0%	-8.8%	15.6
CN(C)S(=O)(=O)c1ccc(NCC2COc3ccccc3O2)c([N+](=O)[O-])c1 (configuration not stated)	13.1µM*	26.9*	-1.9%	-8.7%	23.8%	49.0
Cc1ccc(C(=O)NC(=S)Nc2ccc3c(c2)OCCO3)c(C)c1	u	33.2*	-1.4%	48.7%	-48.1%	71.0*
O=[N+]([O-])c1ccc(O)c(Nc2ncnc3ccccc23)c1	22.2%	16.9*	-8.9%	u	0.3%	35.4
O=C(Nc1ncc(Cc2cccc(Cl)c2Cl)s1)C1CCCO1 (configuration not stated)	8.2%	47.5*	-5.0%	68.1%	-5.2%	100.5*
Cc1cc(/C=C(\C#N)C(=O)N2CCCCC2)cc(C)c1O	-16.5%	17.3	x	-17.9%	-5.4%	50.7*
CC(C)COC(=O)n1c(=O)oc2cc(S(=O)(=O)N3CCCCC3)ccc21	x	-7.7	6.6%	8.28µM*	-15.1%	-12.1
CCOc1cc(/C=N/NC(=O)c2nn(C)cc2Br)ccc1OCc1ccccc1	u	-2.1	5.8%	11.7%	-6.9%	27.0
CCOC(=O)C1CCN(C(=O)c2ccc(OC3CCN(C(=O)COC)CC3)cc2)CC1	20.9%	10.7*	1.4%	5.7%	9.9%	28.2
CC(=O)N(C)c1ccc(NS(=O)(=O)Cc2ccccc2)cc1	u	26.9*	-3.9%	55.9%	10.4%	62.8*
O=S(=O)(c1ccc(OCC(O)CNC23CC4CC(CC(C4)C2)C3)c(Cl)c1)N1CCOCC1 (configuration not stated)	u	0.5	0.2%	10.4µM*	10.9%	-1.7
N/C(COc1cccc(Cl)c1)=N\NS(=O)(=O)c1ccccc1	13.4%	-3.7	2.8%	-2.3%	2.1%	11.6
CCOc1cc(/C=N/OC(C)=O)ccc1OCc1ccccc1	10.4µM*	11.7*	-0.8%	26.5%	-4.6%	18.1
Cc1ccc(-c2csc(N3CCN(c4cc5c(cc4Cl)nc(C(C)N)n5CCCO)CC3)n2)cc1 (configuration not stated)	u	0.5	3.7%	-4.2%	23.6%	-4.8
SMILES	Pf growth 96h	CHX counter	Giardia FBPA inh	Pf growth 48h	NS1 function inh	Shiga toxin inh
O=C(Cn1c(=O)oc2ccc(Cl)cc21)NC1CCCCC1	9.28µM*	-1.6	x	-23.0%	-1.7%	4.0
O=C(c1ccc2c3c(cccc13)CC2)C1CCCN(C(=O)c2cc[n+]([O-])cc2)C1 (configuration not stated)	2.94µM*	-2.9	-0.2%	-6.4%	-0.2%	-2.9
CN(Cc1ccco1)c1ccnc(-c2cccc(C#N)c2)n1	x	x	-7.8%	x	x	x
COc1ccccc1C(=O)Nc1nnc(-c2ccc(F)cc2)s1	u	1.2	4.6%	5.9%	-42.6%	5.5
O=S(=O)(CC(O)COc1ccccc1Cl)c1ccccc1 (configuration not stated)	0.0%	-2.0	-1.1%	1.9%	-2.7%	45.3
COc1cccc(-c2nn(-c3ccccc3)cc2CN(C)Cc2ccon2)c1	19.8%	-2.4	-4.6%	-18.4%	-8.2%	-9.5
Cc1csc(N2CCN(c3cc4c(cc3Cl)nc(-c3ccncc3)n4CCCN3CCCC3)CC2)n1	3.7µM*	-2.6	-3.9%	u	-1.7%	-7.5
COc1ccc2cc(C(C)CO)ccc2c1 (configuration not stated)	15.0%	x	0.7%	-2.1%	x	x
CCCN(CCC)C(=O)c1ccc2c(c1)N(CC)C(=O)c1ccccc1S2(=O)=O	-17.1%	-4.6	3.8%	1.9%[0.00184 µM]	-6.0%	-8.3
CCc1nc(Nc2ccc3c(c2)OCCO3)c2oc3ccccc3c2n1	-11.1%	16.7*	-18.2%	x	-0.8%	5.6
COC(=O)c1ccc(CNC(=O)CNc2cc(C(F)(F)F)ccc2N2CCOCC2)cc1	8.28µM*	-2.5	-2.9%	x	-12.6%	-20.7
Cc1cc(O)cc2c1O[C@](C)(CCC[C@H](C)CCC[C@H](C)CCCC(C)C)CC2	-18.6%	-0.7	-11.0%	-15.9%	x	5.4
Cc1nnsc1-c1onc(C)c1C(=O)O/N=C/c1ccc(Cl)cc1	31.9%	0.8	4.1%	52.8%	-1.8%	-7.7
CCCC/C=C/C(NC(=O)c1cccs1)c1ccccc1 (configuration not stated)	x	x	-0.2%	x	x	x
COc1ccc(CCNC(=O)Oc2ccccc2)cc1OC	u	-5.1	-1.2%	-1.1%	0.0%	2.5
COc1ccc(OCC(O)Cn2c(Nc3cccc(C)c3)nc3c2c(=O)n(C)c(=O)n3C)cc1 (configuration not stated)	3.29µM*	-1.2	4.8%	2.33µM*	-2.4%	-12.8
Cc1ccnc(NC(=O)c2cnc(Cl)c(Cl)c2)c1	23.8%	32.5*	0.7%	50.2%	-12.1%	116.3*
CCC1c2ccc(C)n2CCN1C(=O)Nc1ccccc1C(=O)OC (configuration not stated)	145.8%	6.9	12.5%	5.22µM*	13.7%	-5.5
COC(C(=O)Nc1ccnn1C1CCN(C(=O)c2ccc(C=O)cc2)CC1)c1ccccc1 (configuration not stated)	2.6%	15.8	0.0%	u	12.7%	-1.7
CC(=O)CCC(=O)O	-4.1%	x	x	-2.2%	x	x
Cc1c(NS(=O)(=O)c2ccc(N)cc2)c(=O)n(-c2ccccc2)n1C	u	-2.8	3.8%	u	-5.8%	-11.9
COc1cc2c(cc1OC)CC(C(=O)NCc1ccccc1)NC2 (configuration not stated)	-11.5%	3.3	8.3%	-4.6%	14.8%	-13.2
CN1CCN(/N=C/c2ccc(-c3ccccc3)cc2)CC1	28.9%	49.0*	-2.0%	80.1%	x	62.5*
O=C(Cn1c(=O)oc2cc(S(=O)(=O)N3CCCCCC3)ccc21)NC1CCCCCCC1	11.7µM*	-5.7	4.3%	x	-59.5%	-7.7
